Assay outcomes deposited in PubChem BioAssay by National Center for Advancing Translational Sciences (NCATS).
Shown are actives, neighbours in structure and some others; about 3.2% of the full set was active somewhere.
GALK inh – inhibitors of human galactokinase. AID 1868. Potency, µM (titrated, usually from 57.5 µM), inactives show at the top dose activity change, negative = inhibition, actives largely listed as inhibitors. 270,000 tested, 0.007% active. Purified GALK, Kinase-Glo residual ATP luminescence; note: potency is the fitted concentration of half-maximal effect
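Quantitative HTS: GALK 5 nM, ATP 35 uM, galactose 100 uM, 1 h room temperature, then luciferase-based ATP detection.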
USP1-UAF1 inh – blocks the human USP1/UAF1 deubiquitinase complex. O94782. recombinant USP1/UAF1, Ub-Rhodamine cleavage fluorescence. Potency, µM (highest dose often 57.1 µM), for the others: top-dose activity change, negative = inhibition, hits mostly inhibitors. 390,000 tested, 0.23% active; note: potency is the fitted concentration of half-maximal effect; nearly all actives have a fitted effect of over 60% in size
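High-throughput fluorogenic screen: 1nM USP1/UAF1 complex, Ub-Rho substrate 150nM final, 50mM HEPES pH 7.8 with 0.5mM EDTA, 0.1 mg/ml BSA, 1mM TCEP and 0.01% Tween-20.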
VDR inhibitor – blocks the human vitamin D receptor; VDR-SRC2-3 peptide fluorescence polarization, 2 h; 400,000 tested, 0.93% active; P11473; Potency, µM, inactives show max response, negative = inhibition, actives largely listed as inhibitors; note: potency is the fitted concentration of half-maximal effect
Target sequence (P11473 whole entry, looked up): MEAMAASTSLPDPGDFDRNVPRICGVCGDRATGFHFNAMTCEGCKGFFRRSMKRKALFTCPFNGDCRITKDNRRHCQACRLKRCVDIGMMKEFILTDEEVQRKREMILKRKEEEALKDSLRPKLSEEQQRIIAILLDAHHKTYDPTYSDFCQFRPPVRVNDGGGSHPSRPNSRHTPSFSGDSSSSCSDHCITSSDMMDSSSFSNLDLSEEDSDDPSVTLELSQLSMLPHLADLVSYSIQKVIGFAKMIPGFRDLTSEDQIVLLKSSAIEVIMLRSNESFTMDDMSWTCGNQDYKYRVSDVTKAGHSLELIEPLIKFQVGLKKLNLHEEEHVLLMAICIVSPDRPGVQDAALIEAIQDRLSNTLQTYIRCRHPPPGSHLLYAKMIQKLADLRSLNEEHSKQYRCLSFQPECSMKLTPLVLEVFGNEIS
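Two reagent solutions held at 4 deg C in the dark were dispensed, compounds pinned at 23 nl, and the mixture incubated 2 h at room temperature. Read-out: fluorescence polarization of VDR–SRC2-3 peptide binding.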
Coupling enz – counter-screen for Giardia aldolase inhibitors: coupling enzyme system. coupling enzyme system counterscreen, AmpLite Red fluorescence. activity change, negative = inhibition, % at 58.2 µM, hits read low. 290,000 tested, 0.67% active. AID 2472; in the data active = activity change below about -30%
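Activity here indicates interference with the coupling reaction, not aldolase inhibition. Compounds at 57.5 uM final met coupling enzymes for 10 min at RT; substrate and AmpLite Red detection followed, with a 525/598 nm fluorescence read after 20 min.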
PLK1 PBD inh – blocks phosphopeptide binding to human PLK1 polo-box domain. P53350. Plk1 PBD binding of FITC phosphopeptide, fluorescence polarization. Potency, µM, inactives show max response, negative = inhibition, most hits filed as inhibitors. 360,000 tested, 2.8% active; note: potency is the fitted concentration of half-maximal effect; series mostly up to about 57 µM; nearly all actives have a fitted effect of over 65% in size
USP2a block – blocks human ubiquitin-specific protease USP2a; O75604; USP2 core, Ub-CHOP2 coupled fluorogenic reporter, 485/531; Potency, µM (doses to about 38.3 µM), without a hit: top-dose activity change, negative = inhibition, actives largely listed as inhibitors; 330,000 tested, 0.01% active; AID 463254;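 note: potency is the fitted concentration of half-maximal effect; plate controls were DMSO wells for no effect and full inhibition by NEM control for full effect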
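Deubiquitinase activity read as fluorescence (485/531 nm) after Ub-CHOP2 cleavage activates the enterokinase reporter on its substrate; USP2 core 10nM, Ub-CHOP2 and substrate 25nM each, 30min compound preincubation then 60min RT; data normalized to NEM, curves fitted.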
Starred values were filed as active, the others as inactive; u = inconclusive; x = no result given; [ ] = remark or other dose. Unless noted, calls come from the whole dose curve; as a rule, active = well fitted curve in the direction sought with a large enough effect; inconclusive = small, poorly fitted or top-dose-only effect, or another doubt; inactive = no such curve, though single readings can be large; an effect the other way counts as inactive or inconclusive. Unless noted, % is set by controls: 0 for no effect and ±100 for the full control effect.

SMILES | GALK inh | USP1-UAF1 inh | VDR inhibitor | Coupling enz | PLK1 PBD inh | USP2a block
CC(=O)Nc1ccc(Sc2ccc([N+](=O)[O-])o2)cc1 | x | u | u | x | 21.2µM* | x
CC(Oc1cc2oc(=O)c3c(c2cc1Cl)CCC3)C(=O)NCCCN1CCOCC1 (stereo unspecified) | 6.9% | -13.1% | -16.3% | 0.7 | 0.1% | 4.6%
Cc1nnc(SCc2cccc([N+](=O)[O-])c2)o1 | -1.0% | -3.6% | 25.4% | 0.5 | -13.7% | 1.1%
NC(=O)c1ccc(-n2nnnc2Oc2ccccc2)cc1 | -2.0% | -9.2% | -20.7% | 2.2 | 23.8µM* | 2.4%
CC(C)[C@H](NS(=O)(=O)/C=C/c1ccccc1)C(=O)OCC(=O)NC(N)=O | 1.5% | -9.5% | -11.2% | 2.7 | -10.7% | -0.2%
N#C/C(=C\c1ccccc1)C(=O)NNS(=O)(=O)c1cccc([N+](=O)[O-])c1 | x | -4.0% | u | x | u | 2.6%
COc1ccc(NC(=S)N2CCN(C(c3ccccc3)c3ccccc3)CC2)cc1OC | -0.9% | -13.0% | 7.3% | 2.3 | -11.9% | 0.6%
NC(=S)NNC(=S)Nc1ccccc1 | -2.2% | -7.2% | u | -0.5 | u | 9.6%
COc1ccc([C@]23Cc4cc(OC)c(OC)cc4C(O2)c2c(cc(C)oc2=O)O3)cc1 | x | x | x | -2.5 | x | -0.1%[7.66 µM]
O=S(c1cc(Cl)cc(Cl)c1O)c1cc(Cl)cc(Cl)c1O | x | x | 39.8µM* | x | u | x
CC(=C\c1ccccc1)/C=C1/SC(=S)N(CCCC(=O)O)C1=O | x | -20.5% | 79.4µM* | 8.9 | u | -0.1%
CCCCn1c(N)c(N(CCOC)C(=O)CC2CCCCC2)c(=O)[nH]c1=O | x | -15.6% | -7.0% | x | -6.1% | x
C/C(CCC1CC(C)OC1=O)=N/Nc1nc(-c2ccccc2)cs1 (stereo unspecified) | x | -17.5% | 44.7µM* | 1.2 | 29.9µM* | 1.5%
COc1ccc(CNC(=O)c2c(C)oc3c2C(=O)c2ccccc2C3=O)cc1 | x | u | -20.4% | -44.6* | -7.8% | 1.0%
COCCN1C(=O)N[C@@H](CCc2ccccc2)C(C(C)=O)=C1C | x | 0.8% | -0.5% | 5.8 | -8.1% | -0.1%
CCOC(=O)c1cc(CC)sc1/N=C/c1c(O)ccc2ccccc12 | 1.2% | -4.6% | 7.1% | -34.5* | u | -6.5%
OCCN1CCN(C(=S)c2ccc(Br)cc2)CC1 | -0.5% | -2.3% | -23.9% | 1.9 | 6.7µM* | 2.0%
Cc1cc(N2C(=O)C(O)=C(C(=O)c3cc4ccccc4o3)C2c2ccc(Br)cc2)no1 (stereo unspecified) | -3.8% | -13.4% | u | x | 21.2µM* | 3.0%
C[C@@H]1Oc2ccccc2C=C1/C=C/C(=O)O | x | x | 0.3% | -0.4 | x | x
COc1ccc(-c2ccc(CN3C(C)C(=O)N(Cc4cn(CCC5OCCO5)nn4)CCS3(=O)=O)cc2)cc1 (stereo unspecified) | x | -28.8% | x | x | 42.3µM* | x
CN1CCN(C(c2ccccn2)c2cc(Cl)c3cccnc3c2O)CC1 (stereo unspecified) | 12.9% | -13.1% | 50.1µM* | -7.2 | 9.47µM* | -8.2%
COc1ccc(C2C(C(=O)c3ccc(C)o3)=C(O)C(=O)N2c2cc(C)on2)cc1OC (stereo unspecified) | 0.1% | -14.5% | 12.9% | -0.2 | -0.8% | -0.5%
Cc1ccc(OCc2cc(C(=O)N3CCN(CC(=O)NC(C)C)CC3)no2)cn1 | -0.6% | -23.2% | -17.1% | 0.1 | 26.7µM* | 2.6%
COC(=O)N1C(=O)[C@](CC(C)C)(c2ccccc2)N1C(=O)OC | x | u | 79.4µM* | 0.0 | 13.4µM* | 4.4%
Cc1ccc(OCc2nc(-c3ccccc3)no2)cc1 | x | u | u | -4.6 | 11.9µM* | -2.1%
CCOc1cc(/C=C2\C(=O)N(CCC#N)N=C2C)ccc1OCC(N)=O | 6.6% | -24.9% | -5.2% | -5.4 | 18.9µM* | 0.3%
